HP1b chromo inh – HP1-beta chromodomain-methylated histone interaction inhibition; P83916; AlphaScreen HP1-beta / biotin-H3K9me3 peptide binding; Potency, µM (titrated, usually from 114 µM), for the others: top-dose activity change, negative = inhibition, hits mostly inhibitors; 390,000 tested, 0.56% active; AID 540317; also: nearly all actives have a fitted effect of over 70% in size
Target sequence (P83916 whole entry, looked up): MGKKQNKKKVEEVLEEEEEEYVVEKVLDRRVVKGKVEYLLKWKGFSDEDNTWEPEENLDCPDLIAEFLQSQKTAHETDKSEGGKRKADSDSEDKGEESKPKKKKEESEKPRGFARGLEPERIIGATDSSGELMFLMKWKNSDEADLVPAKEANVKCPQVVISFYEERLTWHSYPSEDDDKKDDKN
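HP1-beta protein (50 nM final) preincubated 30 min at room temperature with biotinylated H3(1-18)K9me3 peptide (50 nM) in PBS pH 7.4, 0.01% Tween-20, then compound added for 30 min. AlphaScreen streptavidin donor/nickel chelate acceptor beads (10 ug/mL final), 30 min dark, luminescence read.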
G9a block – blocks human histone lysine methyltransferase G9a; G9a H3K9 monomethylation, AlphaScreen, 2 h; Potency, µM (top dose mostly 102 µM), for inactives: top-dose activity, negative = inhibition, usual class: inhibitors; 350,000 tested, 8.8% active; AID 504332; also: % is scaled to controls: 0 for no effect and ±100 for the full control effect; nearly all actives have a fitted effect of over 75% in size
Target sequence (Q96KQ7 913-1193 limits assumed): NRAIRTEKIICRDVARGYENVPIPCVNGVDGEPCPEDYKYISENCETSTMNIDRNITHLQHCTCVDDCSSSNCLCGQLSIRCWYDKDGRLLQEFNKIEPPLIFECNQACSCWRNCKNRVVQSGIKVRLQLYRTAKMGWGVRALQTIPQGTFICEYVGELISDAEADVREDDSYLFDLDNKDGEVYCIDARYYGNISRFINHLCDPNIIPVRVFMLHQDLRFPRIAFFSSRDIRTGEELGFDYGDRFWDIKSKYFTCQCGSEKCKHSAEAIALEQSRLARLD
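Compounds were preincubated with 20 nM G9a for 15 min, after which biotinylated H3K9 peptide (500 nM) and SAM (20 uM) started a 2 h room-temperature reaction. Monomethylated product was quantified by antibody-based AlphaScreen chemiluminescence.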
BAZ2B inh – BAZ2B (human) inhibition; AID 504333; AlphaScreen BAZ2B-H3K14Ac peptide displacement; 360,000 tested, 4.4% active; Q9UIF8; Potency, µM (series often up to 114 µM), without a hit: at the top dose activity change, negative = inhibition, most hits filed as inhibitors; also: % is scaled to controls: 0 for no effect and ±100 for the full control effect; nearly all actives have a fitted effect of over 60% in size
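Complex of BAZ2B and biotin-H3K14Ac (50 nM apiece) forms over 30 min at RT, then faces library compounds up to 110 uM for another 30 min; AlphaScreen beads added, 20 min dark incubation, luminescence read.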
GLS inhibitor – inhibitors of human glutaminase (GLS); GLS enzymatic activity, qHTS titration; AID 624170; O94925; Potency, µM (doses to about 45.5 µM), for inactives: top-dose activity change, negative = inhibition, usual class: inhibitors; 410,000 tested, 0.21% active; also: % is scaled to controls: 0 for no effect and ±100 for the full control effect
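Assay buffer: 45 mM KH2PO4 pH 8.2, 0.02% Tween-20. hKGA acts on L-glutamine (1 mM solution added); product glutamate is reported by an oxidase/peroxidase Amplex Red coupling, with fluorescence taken at baseline and 30 min.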
JMJD2A Tudor inh – blocks the human JMJD2A Tudor domain; O75164; AlphaScreen JMJD2A-Tudor / H3K4me3 peptide binding; Potency, µM (doses to about 114 µM), for inactives: top-dose activity change, negative = inhibition, most hits filed as inhibitors; 390,000 tested, 4.4% active; also: % is scaled to controls: 0 for no effect and ±100 for the full control effect; nearly all actives have a fitted effect of over 50% in size
The depositor's hits bear a star; ? = inconclusive; . = no result shown; ! = repeats disagree; [ ] = remark or other dose. A selection: hits, their analogues and other compounds. The true share with any hit is near 10%. Calls follow the shape of the dose curve; as a rule, active = well fitted curve in the direction sought with a large enough effect; inconclusive = small, poorly fitted or top-dose-only effect, or another doubt; inactive = no such curve, though single readings can be large; an effect the other way counts as inactive or inconclusive. Potency is read from the fitted curve at half-maximal effect.

SMILES	HP1b chromo inh	G9a block	BAZ2B inh	GLS inhibitor	JMJD2A Tudor inh
O=C(Nc1ccccc1N1CCCC1)C1CCN(C(=O)c2ccc(Cl)cc2)CC1	-11.9%	50.1µM*	-9.7%	-22.7%	-29.0%
Cc1ccc(C2(SCC(N)C(=O)O)c3ccccc3-c3ccccc32)cc1 (stereo unspecified)	17.0%	.	.	-6.8%	?
Cc1ccc(N2CCN(CC(O)COc3ccccc3)CC2)cc1 (stereo unspecified)	13.8%	-19.3%	?	20.7%	-24.7%
COCCCn1c(=O)c2sccc2n(Cc2cccc(F)c2)c1=O	18.0%	18.3%[59 µM]	-19.5%	-4.1%	-12.4%
CO[C@H]1C[C@@H]2CC[C@@H](C)[C@@](O)(O2)C(=O)C(=O)N2CCCC[C@H]2C(=O)OC([C@H](C)C[C@@H]2CC[C@@H](O)[C@H](OC)C2)CC(=O)[C@H](C)/C=C(\C)[C@@H](O)[C@@H](OC)C(=O)[C@H](C)C[C@H](C)/C=C/C=C/C=C/1C (stereo partly specified)	.	25.1µM*!	.	.	.
CSc1ccc(S(=O)(=O)NCC(=O)OCC(=O)NCC2CCCO2)cc1[N+](=O)[O-] (stereo unspecified)	-11.0%	-30.4%	3.4%	2.9%	-17.4%
COc1cccc(-c2ccc(C#N)c(=O)[nH]2)c1	36.8%	9.0%	0.3%	0.0%	3.0%
O=C(Nc1ccc2nc(-c3ccccc3)[nH]c2c1)c1cccs1	11.6%	?	-5.8%	1.2%	-20.3%
CCN(c1ccccc1)S(=O)(=O)c1ccc(NC(=O)c2nc(S(C)(=O)=O)ncc2Cl)cc1	3.7%	31.6µM*	-33.1%	2.6%	?
CC(C)(C)c1onc(OCP(=O)(O)O)c1CC(N)C(=O)O (stereo unspecified)	.	5.32µM*	.	.	.
CCC(C)[C@H](NC(=O)N1CC(=O)Nc2ccccc21)C(=O)NC(C)CCc1ccccc1 (stereo partly specified)	39.3%	?	?	-3.7%	-12.4%
O=C1NCCN/C1=C\C(=O)c1ccc(Br)cc1	10.8%	50.1µM*	-16.2%	0.9%	-24.9%
CCCC(=O)NC(c1ccc(N(C)C)cc1)c1c(O)ccc2ccccc12 (stereo unspecified)	50.1µM*	31.6µM*	17.8µM*	30.9%	31.6µM*
NC1=NC(=O)/C(=C/c2ccc(Br)cc2)S1	27.7%	12.5%[0.501 µM]	-28.1%	0.5%	-4.3%
CCN1CCN(c2ccc(S(=O)(=O)N3CCCCC3)cc2NC(=O)c2cccc(Cl)c2)CC1	-14.6%	31.6µM*	?	-2.7%	?
CC1CCc2sc(C(=O)NCC(C)(C)N3CCOCC3)cc2C1 (stereo unspecified)	28.0%	1.2%	3.4%	2.6%	-13.8%
Cc1cc(CC(=O)O)c2oc(-c3ccoc3)cc(=O)c2c1	-20.3%	.	.	?	89.1µM*
CC(=O)Nc1cc(OC(C)=O)c2nonc2c1OC(C)=O	30.1%	?	?	9.5%	-19.5%
COCCOCC(O)CN1CCN(c2ccccc2)CC1 (stereo unspecified)	-25.6%	?	50.1µM*	39.0%	12.6µM*
O=c1cc(-c2ccc(O)cc2)oc2c(O)c(O)c(O)c(O)c12	?	20µM*	44.7µM*	11.2µM*	39.8µM*
CC(C)CN(C)c1nc(N)c(C(=O)N=C(N)N)nc1Cl	.	16.1%[12.7 µM]	.	.	.
CC1=CCC2C(=O)N(c3ccc4ccccc4n3)C(=O)C2C1 (stereo unspecified)	41.4%	-15.2%[59 µM]	-5.0%	-2.3%	-7.6%
Cc1ccc(-n2c(SCC(=O)N/N=C/c3c(C)nn(-c4ccccc4)c3C)nc3ccccc3c2=O)cc1	19.3%	3.5%[59 µM]	8.8%	4.8%	-9.6%
Cc1ccc(OCc2n[nH]c(=S)n2-c2ccccc2)cc1C	8.6%	.	-10.4%	-5.8%	-17.4%
N#C/C(=N\Nc1ccc(Cl)c(Cl)c1)C(=O)C1CC1	?	.	44.7µM*	24.1%	50.1µM*
SMILES	HP1b chromo inh	G9a block	BAZ2B inh	GLS inhibitor	JMJD2A Tudor inh
COc1ccc(OCC(=O)NNC(=O)C(=O)N2CCCC2)cc1	33.6%	20µM*	?	-3.2%	-4.3%
CC(C)NC(=O)c1onc(CSc2ccccn2)c1C(=O)NC(C)C	29.3%	-26.7%[59 µM]	-1.6%	12.6%	-13.7%
O=C(NS(=O)(=O)c1ccccc1Cl)c1ccc[nH]1	.	79.4µM*	-8.8%	.	.
CC1(C(=O)NNC(=O)c2ccc([N+](=O)[O-])cc2)CC1(Br)Br (stereo unspecified)	60.9%	.	-9.2%	25.3%	-17.6%
CCCCCNC(=O)c1ccc2c(=O)n(CCCN3CCCC3=O)c(=S)[nH]c2c1	28.9%	6.31µM*	-12.4%	-17.4%	-5.6%
O=C(Nc1ccc(NC(=S)NC(=O)c2ccco2)cc1)c1ccc(Br)cc1	.	.	.	-1.9%	.
Cc1nnc(NN)n(N)c1=O	22.4µM*	.	11.0%	22.7%	31.6µM*
CC1CCN(C(=O)c2[nH]cnc2C(=O)NCC(=O)OCc2ccccc2)CC1	3.6%	?	-35.4%	3.4%	-25.2%
Clc1ccccc1CN1CCc2nc(N3CCN(c4ncccn4)CC3)ncc2C1	?	?	50.1µM*	5.9%	35.5µM*
CN1CCN(S(=O)(=O)c2ccc(NC(=S)NC(=O)c3ccc(Cl)cc3)cc2)CC1	?	17.8µM*	7.5%	10.2%	?
Cc1cccc(OCc2nc(-c3ccccn3)n[nH]2)c1	45.9%	22.6%[59 µM]	8.91µM*	1.4%	12.6µM*
COc1ccc(N2C(=S)NC3N2C(=S)NC3(C)c2ccccc2)cc1 (stereo unspecified)	11.6%	28.2µM*	?	?	-23.5%
CN(C)/C=C1/NC(=S)NC1=O	89.1µM*	35.5µM*	-8.1%	10µM*	8.91µM*
Cc1ccc(NC(=O)COc2coc(CN3CCc4ccccc43)cc2=O)c(C)c1	-19.2%	?	50.1µM*	-5.2%	?
Cn1ccnc1SCC(=O)c1cc2ccccc2o1	-31.4%	39.8µM*	?	28.5%	?
O=C1c2ccccc2-c2onc3c(N4CCN(C5CCCCC5)CC4)cc(NCCO)c1c23	?	-43.1%[59 µM]	31.6µM*	-10.6%	?
Cc1cccn2cc(CSc3ccccc3N)nc12	36.1%	?	3.4%	8.0%	-13.9%
COc1ccc(NC(=O)Nc2c(SC)nsc2SC)cc1	18.6%	39.8µM*	-2.1%	13.1%	5.3%[11.4 µM]
O=[N+]([O-])c1ccc(Cl)c(S(=O)(=O)Nc2cccc(-c3ccc(N4CCCC4)nn3)c2)c1	0.9%	39.8µM*	?	11.9%	-33.8%
COc1ccc(C(=O)NCC(=O)OCC(=O)N2N=C(c3ccc(Cl)cc3)CC2c2ccco2)cc1OC (stereo unspecified)	16.5%	20µM*	-26.8%	2.0%	-35.4%
Cc1nc(-c2cccnc2)sc1C(=O)Nc1ccc(Cl)cc1	16.6%	-11.2%	-4.8%	3.3%	-11.8%
COc1ccc(CNC(=O)c2cccc(N(C)C)c2)cc1	37.2%	7.08µM*	?	40.8%	-29.3%
CCOC(=O)CCCNC(=O)COC(=O)c1cccc(C)c1O	29.3%	?	4.1%	-3.7%	6.0%
N#CCc1c(C#N)c(N)nc(N2CCN(c3ccc(F)cc3)CC2)c1C#N	13.2%	50.1µM*	13.3%	26.6%	?
